These results are taken from PubChem BioAssay (NCATS).

Structures are written as SMILES. Results filed as inconclusive are left out. A call without a number means that no potency is given here. A number with no mark means an inactive call. Calls of active or inactive are those of the source. The call rests on the fitted dose curve; in most records, active means well fitted inhibition curve with a large enough effect; inconclusive means small, poorly fitted or top-dose-only effect; inactive means no such curve, though single readings can be large or run the other way.

For the assay, the system named is Zika virus NS2B-NS3 protease (linked construct). Briefly: Primary screen NINDS Rhodamine qHTS for Zika virus inhibitors (AID 1347160). Further: nearly all actives have a fitted effect of over 55% in size. The note with it: purified NS2B-NS3 protease, Rhodamine110 substrate fluorescence; series mostly up to 57.1 µM. The essentials: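 Purified NS2B-NS3 protease with the NS2B hydrophilic domain joined by a flexible linker (25 nM) in 10 mM Tris-HCl pH 8.0, 0.01% Tween 20, preincubated 15 min at RT with compound; Rhodamine110 peptide substrate 1.5 µM; fluorescence change over 15 min; 4-parameter Hill fit.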
Background: In qHTS, concentration-response curves come from the screen itself.
Consider `CC(C)N(C[C@H]1O[C@@H](n2cnc3c(N)ncnc32)[C@H](O)[C@@H]1O)C1CC(CCc2nc3ccc(C(C)(C)C)cc3[nH]2)C1` (some centres not stated), for which the Potency entry was “inactive”. Regarding `COc1cc(N2CCC(N(C)C)CC2)ccc1Nc1ncc(Cl)c(Nc2ccccc2P(C)(C)=O)n1`, the Potency entry is “inactive”. Still for that read-out and setting: the entry for `O=C(/C=C/c1ccc(O)cc1)OC[C@H]1O[C@@H](OC(=O)/C=C/c2ccccc2)[C@H](O)[C@@H](O)[C@@H]1O` is “inactive”. As to `COc1c(C)c(OCC=C(C)C)cc2c1C(=O)NC2=O`, the Potency entry was “inactive”.

For `C[C@@H](OC(=O)/C=C/c1ccc(O)cc1)C1=C[C@]2(C=C[C@@H]3C(C(=O)O)=CO[C@@H](O[C@@H]4O[C@H](CO[C@@H]5O[C@H](CO)[C@@H](O)[C@H](O)[C@H]5O)[C@@H](O)[C@H](O)[C@H]4O)[C@@H]32)OC1=O`, the Potency entry was “inactive”. As to `O=C(Nc1cccnn1)N1CCC(=Cc2cccc(Oc3ccc(C(F)(F)F)cn3)c2)CC1`, the Potency result was “inactive”. The same measure, in the same setting: next, `C[C@]12CC[C@@H]3c4ccc(O[C@@H]5O[C@H](C(=O)O)[C@@H](O)[C@H](O)[C@H]5O)cc4CC[C@H]3[C@@H]1CCC2=O`: “inactive”. Same read-out and setting: the entry for `CC(=O)OC(CSC1CCC(=O)OC(C)CCC(=O)C1)C(=O)O` (configuration not stated) is “inactive”. Still for that read-out and setting: the entry for `CC1CCC2(C(=O)OC3OC(COC4OC(CO)C(O)C(O)C4O)C(O)C(O)C3O)CCC3(C)C(=CCC4C5(C)CCC(O)C(C)(C(=O)O)C5CCC43C)C2C1(C)O` (configuration not stated) is “inactive”. Consider `O=C1NC(Cc2ccc(O)cc2)C(=O)N2CCCC12` (configuration not stated), for which the Potency result is “inactive”. For the compound `C#Cc1cnc2[nH]c(=O)n(C(CC)CC)c2n1`, the Potency entry is “inactive”.

As to `C[C@@H]1O[C@@H](O[C@H]2[C@H](OC(=O)C34CCC5(C)C(=CCC6C7(C)CC(O)C(O[C@@H]8O[C@H](C(=O)O)[C@@H](O)[C@H](O)[C@H]8O)C(C)(C(=O)O)C7CCC65C)C3CC(C)(C)CC4O)O[C@H](C)[C@@H](O)[C@@H]2O)[C@H](O)[C@@H](O[C@@H]2OC[C@](O)(CO)[C@H]2O[C@@H]2O[C@H](CO)[C@@H](O)[C@H](O)[C@H]2O)[C@H]1O` (some centres not stated), the activity change, negative = inhibition is -17.8% [at 10.7 µM].
